In all, about 39,000 compounds went through this assay and about 3,300 (8.5%) were called active. Shown is part of a subset that was picked to be rich in actives.
test system: HepG2; experiment: cytotoxicity call (relative viability < 0.9); conditions: 10 µM

Compound | cytotoxicity call
Cc1ccc(/C=N/Nc2cnnc(=O)[nH]2)o1 | inactive
C[C@H]1CN([C@@H](C)CO)C(=O)c2cc(C#CCN(C)C)cnc2O[C@H]1CN(C)S(C)(=O)=O | inactive
C[C@@H]1CCCCO[C@H](CN(C)S(=O)(=O)c2ccccc2)[C@H](C)CN([C@@H](C)CO)C(=O)c2cc(NS(=O)(=O)c3cn(C)cn3)ccc2O1 | inactive
O=C(C[C@H]1C[C@H]2c3cc(NC(=O)NC4CCCC4)ccc3O[C@H]2[C@H](CO)O1)NCc1ccc(Oc2ccccc2)cc1 | active
Cc1ccc(S(=O)(=O)N(C)C[C@@H]2OCCCC[C@@H](C)Oc3ccc(NC(=O)NC4CCCCC4)cc3C(=O)N([C@@H](C)CO)C[C@H]2C)cc1 | inactive
COCC(=O)Nc1ccc2c(c1)C(=O)N(C)C[C@H](OC)[C@@H](C)CN(C(=O)c1ccccc1F)[C@H](C)CO2 | inactive
COCCC(=O)N1C[C@H]2CN(c3cnn(C)c3)C(=O)[C@@H]2C1 | inactive
C[C@H](CO)N1C[C@H](C)[C@@H](CN(C)C(=O)Nc2ccccc2)Oc2ccc(NC(=O)Nc3cccc4ccccc34)cc2C1=O | inactive
Cc1noc(C)c1S(=O)(=O)Nc1ccc2c(c1)CC(=O)N([C@H](C)CO)C[C@H](C)[C@H](CN(C)S(=O)(=O)c1ccc(Cl)cc1)O2 | inactive
CC(C)NC(=O)Nc1ccc2c(c1)C(=O)N([C@@H](C)CO)C[C@H](C)[C@H](CN(C)S(=O)(=O)c1ccc(F)cc1)O2 | inactive
C[C@H]1CN([C@@H](C)CO)C(=O)c2cc(C#CCN(C)C)cnc2O[C@@H]1CN(C)Cc1ccc2c(c1)OCO2 | inactive
C[C@H]1CCCCO[C@@H](CN(C)S(=O)(=O)c2cccs2)[C@@H](C)CN([C@@H](C)CO)C(=O)c2cc(NC(=O)Nc3ccc(F)cc3)ccc2O1 | active
S=c1cc(-c2ccccc2)oc(-c2ccccc2)c1 | active
COc1ccc(S(=O)(=O)Nc2ccc3c(c2)CC(=O)N([C@@H](C)CO)C[C@@H](C)[C@H](CN(C)Cc2ccc(Oc4ccccc4)cc2)O3)cc1 | inactive
COc1cccc(CNC(=O)C[C@@H]2C=C[C@H](NC(=O)C3CCOCC3)[C@H](CO)O2)c1 | inactive
CCC1OC(=O)C(C)C(OC2CC(C)(OC)C(O)C(C)O2)C(C)C(OC2OC(C)CC(N(C)C)C2O)C(C)(O)CC(C)C(=O)C(C)C(O)C1(C)O (stereo unspecified) | inactive
COC(=O)[C@@H]1N2C(=O)[C@@H](N3CC4=C[C@@H](C5CC5)n5c(=O)n(C)c(=O)n5[C@@H]4[C@@H]3[C@@H](O)Cc3ccccc3)[C@H]2SC1(C)C | inactive
O/N=C1\CCCCc2c1[nH]c1ccc(C3CCCCC3)cc21 | inactive
C[C@@H]1CN([C@@H](C)CO)C(=O)Cc2cc(NC(=O)Cn3cnnn3)ccc2O[C@@H]1CN(C)Cc1ccc(Oc2ccccc2)cc1 | inactive

Compound | cytotoxicity call
CC(C)NC(=O)N(C)C[C@H]1Oc2ccc(NC(=O)CCCN(C)C)cc2C(=O)N([C@H](C)CO)C[C@H]1C | inactive
C[C@H](CO)N1C[C@H](C)[C@H](CN(C)Cc2ccc(Cl)c(Cl)c2)Oc2ccc(NS(=O)(=O)c3ccc(F)cc3)cc2CC1=O | inactive
C[C@@H]1CN([C@H](C)CO)C(=O)c2cc(NC(=O)NC3CCCCC3)ccc2O[C@@H](C)CCCCO[C@@H]1CN(C)S(=O)(=O)c1ccc(Cl)cc1 | inactive
C[C@H]1CN([C@@H](C)CO)S(=O)(=O)c2ccc(C#CC3CC3)cc2O[C@@H]1CN(C)Cc1ccccc1F | inactive
Cc1ccc(S(=O)(=O)Nc2ccc3c(c2)C(=O)N([C@H](C)CO)C[C@@H](C)[C@@H](CN(C)C(=O)Nc2ccccc2)OCCCC[C@H](C)O3)cc1 | inactive
Cc1noc(C)c1S(=O)(=O)Nc1ccc2c(c1)CC(=O)N([C@H](C)CO)C[C@@H](C)[C@@H](CN(C)S(C)(=O)=O)O2 | inactive
Cc1noc(C)c1NC(=O)N(C)C[C@@H]1Oc2ccc(NC(=O)Nc3ccc(C(F)(F)F)cc3)cc2CC(=O)N([C@H](C)CO)C[C@H]1C | inactive
CC(C)NC(=O)Nc1ccc2c(c1)CC(=O)N([C@H](C)CO)C[C@@H](C)[C@H](CN(C)S(=O)(=O)c1ccccc1)O2 | inactive
C[C@@H]1CCCCO[C@H](CN(C)Cc2ccc(C(F)(F)F)cc2)[C@@H](C)CN([C@H](C)CO)C(=O)c2cc(NS(=O)(=O)c3cccs3)ccc2O1 | inactive
C[C@@H]1CN([C@H](C)CO)C(=O)c2cccc(NC(=O)c3ccc(-c4nccs4)cc3)c2O[C@H]1CN(C)Cc1ccc(Cl)c(Cl)c1 | inactive
CCNC(=S)NCC1CC1 | inactive
Cc1ccc(S(=O)(=O)N(C)C[C@H]2Oc3cc(C#Cc4ccncc4)ccc3S(=O)(=O)N([C@H](C)CO)C[C@@H]2C)cc1 | active
C[C@@H]1CCCCO[C@H](CN(C)C(=O)Nc2ccc(C(F)(F)F)cc2)[C@@H](C)CN([C@@H](C)CO)C(=O)c2cc(NC(=O)Nc3ccc(C(F)(F)F)cc3)ccc2O1 | inactive
C[C@H]1CN([C@@H](C)CO)C(=O)Cc2cc(NC(=O)Nc3ccc(C(F)(F)F)cc3)ccc2O[C@@H]1CN(C)Cc1ccc(-c2ccccc2)cc1 | inactive
C[C@H]1CN([C@@H](C)CO)C(=O)c2cc(NC(=O)Nc3ccc(C(F)(F)F)cc3)ccc2O[C@H]1CN(C)Cc1ccc(C(=O)Nc2ccccc2N)cc1 | inactive
COC1=CC(=O)C(O)=CC1=CC=Cc1ccccc1 | active
COc1cccc(OC)c1C(=O)O[C@H]1[C@@H]2OC(=O)[C@@H](Cc3ccc4ccccc4c3)C/C=C/C[C@H](Cc3ccc4ccccc4c3)C(=O)O[C@H]2[C@@H](OC)O[C@@H]1CO | inactive
CC(C)OC(=O)c1cn(Cc2c(F)cccc2F)c2sc(-c3ccc(NC(=O)C(C)C)cc3)c(CN(C)Cc3ccccc3)c2c1=O | active
COCC#Cc1cnc2c(c1)C(=O)N([C@@H](C)CO)C[C@@H](C)[C@H](CN(C)C(=O)Nc1cc(F)ccc1F)O2 | inactive
